# From PubChem BioAssay (NCATS)
# Several values for one entry are separate records, joined by “and”; a condition that tells them apart may be missing. Identical values can stand only once. Results filed as inconclusive are left out. A call without a number means that no potency is given here. Some structures have more than one record in an assay (separate samples or runs), and their calls can disagree. Values without a mark were called inactive. Activity calls are given as the source filed them. Calls come from the whole dose curve; as a rule, active = well fitted inhibition curve with a large enough effect; inconclusive = small, poorly fitted or top-dose-only effect; inactive = flat fitted curve, though single readings scatter.
# Legend:
# CRL-7250 = normal cell line; assay: Cytotoxic Profiling of Annotated Libraries Using Quantitative High-Throughput Screening (AID 1296008); conditions: Five cell lines viability, CellTiter-Glo ATP luminescence, 48-72 h; max response: stronger effect = lower value
# Outline: (§1)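 Compounds were pin-transferred onto cells and incubated 48 or 72 hr at 37 degree Celsius, 95% humidity. CellTiter-Glo was added, plates sat 10 min at room temperature, then ATP-coupled luminescence was imaged as the viability read-out.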
# HEK293 = assay: as above; conditions: Five cell lines viability, CellTiter-Glo ATP luminescence, 48-72 h; max response: stronger effect = lower value
# Outline: as §1
# HaCat = assay: as above; conditions: Five cell lines viability, CellTiter-Glo ATP luminescence, 48-72 h; max response: stronger effect = lower value
# Outline: as §1
# KB-3-1 = assay: as above; conditions: Five cell lines viability, CellTiter-Glo ATP luminescence, 48-72 h; max response: stronger effect = lower value
# Outline: as §1
# GB4 = assay: qHTS profiling for inhibitors of Plasmodium falciparum proliferation (AID 504749); conditions: P. falciparum in erythrocytes, SYBR Green DNA, 72 h; series mostly up to 28.7 µM
# Outline: (§2)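 Quantitative HTS: compounds pinned into medium, infected erythrocytes added (0.3% parasitemia, 2.5% hematocrit), 72 h culture at 37 C under 5% CO2. Saponin/Triton lysis with SYBR Green I, overnight RT, then fluorescence read.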
# HB3 = assay: as above; conditions: P. falciparum in erythrocytes, SYBR Green DNA, 72 h; series mostly up to 28.7 µM
# Outline: as §2
# ICS = assay: as above; conditions: P. falciparum in erythrocytes, SYBR Green DNA, 72 h; series mostly up to 28.7 µM
# Outline: as §2
# JCK = assay: as above; conditions: P. falciparum in erythrocytes, SYBR Green DNA, 72 h; series mostly up to 28.7 µM
# Outline: as §2
# N140 = assay: as above; conditions: P. falciparum in erythrocytes, SYBR Green DNA, 72 h; series mostly up to 28.7 µM
# Outline: as §2
# P93_24 = assay: as above; conditions: P. falciparum in erythrocytes, SYBR Green DNA, 72 h; series mostly up to 28.7 µM
# Outline: as §2
# P94_40 = assay: as above; conditions: P. falciparum in erythrocytes, SYBR Green DNA, 72 h; series mostly up to 28.7 µM
# Outline: as §2
# PAD = assay: as above; conditions: P. falciparum in erythrocytes, SYBR Green DNA, 72 h; series mostly up to 28.7 µM
# Outline: as §2
# PC15 = assay: as above; conditions: P. falciparum in erythrocytes, SYBR Green DNA, 72 h; series mostly up to 28.7 µM
# Outline: as §2
# PC26 = assay: as above; conditions: P. falciparum in erythrocytes, SYBR Green DNA, 72 h; series mostly up to 28.7 µM
# Outline: as §2
# PC49 = assay: as above; conditions: P. falciparum in erythrocytes, SYBR Green DNA, 72 h; series mostly up to 28.7 µM
# Outline: as §2
# SC27B = assay: as above; conditions: P. falciparum in erythrocytes, SYBR Green DNA, 72 h; series mostly up to 28.7 µM
# Outline: as §2
# TAB109 = assay: as above; conditions: P. falciparum in erythrocytes, SYBR Green DNA, 72 h; series mostly up to 28.7 µM
# Outline: as §2
# TAB113 = assay: as above; conditions: P. falciparum in erythrocytes, SYBR Green DNA, 72 h; series mostly up to 28.7 µM
# Outline: as §2
# TAB165 = assay: as above; conditions: P. falciparum in erythrocytes, SYBR Green DNA, 72 h; series mostly up to 28.7 µM
# Outline: as §2
# W2 = assay: as above; conditions: P. falciparum in erythrocytes, SYBR Green DNA, 72 h; series mostly up to 28.7 µM
# Outline: as §2
# Note: nearly all actives have a fitted effect of over 60% in size.
# Potency is the fitted concentration of half-maximal effect.
structure (smiles),measurement,setting,value
CCN(CC)CCOc1ccc(C(=C(Cl)c2ccccc2)c2ccccc2)cc1,max response,CRL-7250,-5.74%
same,outcome,HEK293,inactive
same,max response,HaCat,-8.22%
same,outcome,KB-3-1,inactive
COCCOc1nc(-c2ccc(Cl)c(Cl)c2)n(-c2ccc(NC(=O)CCl)cc2)n1,Potency,CRL-7250,6.62 µM (active)
same,Potency,HEK293,3.72 µM (active) and 4.61 µM (active)
same,outcome,HaCat,inactive
same,Potency,KB-3-1,18.7 µM (active)
NC(=O)NN=Cc1ccc([N+](=O)[O-])o1,outcome,CRL-7250,inactive
same,max response,HEK293,1.13%
same,outcome,HaCat,inactive
same,max response,KB-3-1,2.76%
O=C1C[C@@H](c2ccc(O)cc2)Oc2cc(O)cc(O)c21,max response,CRL-7250,-1.31%
same,max response,HEK293,-0.968%
same,max response,HaCat,2.46%
same,max response,KB-3-1,7.82%
CCOC(=O)O[C@]1(C(=O)OCCl)CC[C@@H]2[C@H]3CCC4=CC(=O)C=C[C@]4(C)[C@@H]3[C@@H](O)C[C@@]21C,Potency,GB4,inactive
same,Potency,HB3,inactive
same,Potency,ICS,inactive
same,outcome,JCK,inactive
same,Potency,N140,inactive
same,outcome,P93_24,inactive
same,Potency,P94_40,inactive
same,outcome,PAD,inactive
same,outcome,PC15,inactive
same,Potency,PC26,inactive
same,outcome,PC49,inactive
same,Potency,SC27B,inactive
same,outcome,TAB109,inactive
same,Potency,TAB113,inactive
same,Potency,TAB165,inactive
same,outcome,CRL-7250,inactive
same,outcome,HEK293,inactive
same,outcome,HaCat,inactive
same,outcome,KB-3-1,inactive
CCn1cc(C(=O)O)c(=O)c2ccc(C)nc21,max response,CRL-7250,4.8% and -5.54%
same,outcome,HEK293,inactive
same,outcome,HaCat,inactive
same,max response,KB-3-1,-12% and -6.11%
O=c1ccn([C@@H]2O[C@H](CO)[C@H](O)[C@H]2O)c(=O)[nH]1,max response,CRL-7250,-5.18%
same,outcome,HEK293,inactive
same,outcome,HaCat,inactive
same,outcome,KB-3-1,inactive
NC(N)=Nc1nc(CSCC/C(N)=N/S(N)(=O)=O)cs1,Potency,GB4,inactive
same,Potency,HB3,inactive
same,Potency,ICS,inactive
same,outcome,JCK,inactive
same,Potency,N140,inactive
same,outcome,P93_24,inactive
same,Potency,P94_40,inactive
same,outcome,PAD,inactive
same,outcome,PC15,inactive
same,Potency,PC26,inactive
same,outcome,PC49,inactive
same,Potency,SC27B,inactive
same,outcome,TAB109,inactive
same,Potency,TAB113,inactive
same,Potency,TAB165,inactive
same,Potency,W2,inactive
same,max response,CRL-7250,-7.89%
same,outcome,HEK293,inactive
same,outcome,HaCat,inactive
same,max response,KB-3-1,30.2%
CN1[C@@H]2CCC[C@@H]1CC(NC(=O)c1nn(C)c3ccccc13)C2 (stereo partly drawn),max response,CRL-7250,-0.159%
same,max response,HEK293,-2.4%
same,max response,HaCat,-5.72%
same,max response,KB-3-1,1.46%
CC(=O)Oc1cc2c(s1)CCN(C(C(=O)C1CC1)c1ccccc1F)C2 (stereo not drawn),max response,CRL-7250,4.12%
same,Potency,HEK293,2.96 µM (active)
same,max response,HaCat,0.622%
same,Potency,KB-3-1,4.69 µM (active)
same,max response,KB-3-1,-10.7%
O=C(NCCN1CCOCC1)c1ccc(Cl)cc1,Potency,GB4,inactive
same,Potency,HB3,inactive
same,Potency,ICS,inactive
same,outcome,JCK,inactive
same,Potency,N140,inactive
same,outcome,P93_24,inactive
same,Potency,P94_40,inactive
same,outcome,PAD,inactive
same,outcome,PC15,inactive
same,Potency,PC26,inactive
same,outcome,PC49,inactive
same,Potency,SC27B,inactive
same,outcome,TAB109,inactive
same,Potency,TAB113,inactive
same,Potency,TAB165,inactive
same,Potency,W2,inactive
same,max response,CRL-7250,0.679%
same,max response,HEK293,-0.241%
same,max response,HaCat,-12.4%
same,max response,KB-3-1,3.6% and -22.2%
CCN(CC)C(=O)c1ccc(O)c(OC)c1,Potency,GB4,inactive
same,Potency,HB3,inactive
same,Potency,ICS,inactive
same,outcome,JCK,inactive
same,Potency,N140,inactive
same,outcome,P93_24,inactive
same,Potency,P94_40,inactive
same,outcome,PAD,inactive
same,outcome,PC15,inactive
same,Potency,PC26,inactive
same,outcome,PC49,inactive
same,Potency,SC27B,inactive
same,outcome,TAB109,inactive
same,Potency,TAB113,inactive
same,Potency,TAB165,inactive
same,Potency,W2,inactive
same,max response,CRL-7250,-9.2%
same,max response,HEK293,-4.79%
same,outcome,HaCat,inactive
same,max response,KB-3-1,2.39% and -3.02%
CC(C)C(=O)Nc1ncc(-c2cc(C(F)F)nn2-c2c(Cl)cccc2Cl)s1,max response,CRL-7250,-16.9%
same,max response,HaCat,-19.8%
CCS(=O)(=O)N1CC(CC#N)(n2cc(-c3ncnc4[nH]ccc34)cn2)C1,max response,CRL-7250,-3.54%
same,Potency,HaCat,5.17 µM (active)
same,max response,HaCat,-22.3%
CO[C@H]1C=CC=C(C)C(=O)NC2=CC(=O)C(NCCN(C)C)=C(C[C@@H](C)C[C@H](OC)[C@@H](O)[C@@H](C)C=C(C)[C@@H]1OC(N)=O)C2=O,Potency,CRL-7250,0.0526 µM (active)
same,Potency,HaCat,0.0332 µM (active)
same,Potency,KB-3-1,0.0372 µM (active)
COc1ccc(Cc2ccc(NC(N)=O)cc2)cc1-c1cccc(Cl)c1,max response,CRL-7250,2.51%
same,max response,HEK293,-15.8%
same,max response,KB-3-1,-9.2%
CC1=C(/C=C/C(C)=C/C=C/C(C)=C/C(=O)Nc2ccc(O)cc2)C(C)(C)CCC1,Potency,GB4,10.7 µM (active)
same,Potency,HB3,11.2 µM (active)
same,Potency,ICS,11.2 µM (active)
same,Potency,N140,10 µM (active)
same,Potency,P94_40,11.2 µM (active)
same,Potency,PC26,12 µM (active)
same,Potency,SC27B,10 µM (active)
same,Potency,TAB113,11.2 µM (active)
same,Potency,TAB165,10 µM (active)
same,Potency,W2,5.36 µM (active)
same,Potency,CRL-7250,16.8 µM (active)
same,Potency,HEK293,5.96 µM (active)
Cc1cc(OCCCc2c(C(=O)O)n(Cc3cccnc3)c3c(-c4c(COc5ccc(N6CCN([S+](C)(=O)[O-])CC6)cc5)nn(C)c4C)cccc23)cc(C)c1Cl,max response,CRL-7250,-16.6%
same,max response,HaCat,-19.1%
CCn1c(C(=O)N(C2CC2)C2CC2)cc2c3c(ncn3C)c(Nc3cc(C)n(C)n3)nc21,max response,CRL-7250,3.88% and -9.32%
same,max response,HaCat,2.37% and -28.6%
same,max response,KB-3-1,3.91% and 9.29%
CS(=O)(=O)N(Cc1ccco1)CC(O)Cn1c2ccccc2c2ccccc21 (stereo not drawn),max response,CRL-7250,-10% and -6.7%
same,max response,HaCat,-8.74%
same,outcome,HaCat,inactive
same,max response,KB-3-1,-4.93% and 3.15%
Cc1cccc(Nc2nc(-c3ccncc3)cs2)c1,max response,CRL-7250,-0.257%
same,outcome,HaCat,inactive
Cc1cccc(C)c1OCC(C)N (stereo not drawn),Potency,GB4,13.5 µM (active)
same,Potency,HB3,inactive
same,Potency,ICS,inactive
same,outcome,JCK,inactive
same,outcome,PAD,inactive
same,outcome,PC15,inactive
same,Potency,PC26,inactive
same,Potency,SC27B,inactive
same,outcome,TAB109,inactive
same,Potency,TAB113,inactive
same,Potency,W2,6.01 µM (active)
same,outcome,CRL-7250,inactive
same,outcome,HEK293,inactive
same,outcome,HaCat,inactive
same,max response,KB-3-1,6.51%
CO[C@H]1C[C@@H]2CC[C@@H](C)[C@@](O)(O2)C(=O)C(=O)N2CCCC[C@@H]2C(=O)O[C@H]([C@H](C)C[C@@H]2CC[C@H](OP(C)(C)=O)[C@H](OC)C2)CC(=O)[C@H](C)C=C(C)[C@@H](O)[C@@H](OC)C(=O)[C@H](C)C[C@H](C)C=CC=CC=C1C,max response,CRL-7250,-18.4%
same,outcome,HaCat,inactive
O=C1C(Cl)=C(NCCN2CCOCC2)C(=O)c2ncccc21,Potency,CRL-7250,9.35 µM (active)
same,Potency,HEK293,13.2 µM (active)
same,Potency,KB-3-1,20.9 µM (active)
O=c1c(-c2ccc(O)cc2)coc2cc(OC3O[C@H](CO)[C@H](O)[C@H](O)[C@H]3O)cc(O)c12 (stereo partly drawn),max response,CRL-7250,-31.9%
same,max response,HaCat,-51.1%
